# Compound activity: PubChem, National Center for Advancing Translational Sciences (NCATS)
# This is a sample that favours compounds with a hit; in the whole collection about 0.44% have one here.
# EPAC1 antagonist: blocks human EPAC1 exchange factor | Potency, µM (series often up to 115 µM), without a hit: at the top dose activity change, negative = inhibition, usual class: inhibitors | EPAC1 GEF assay, Rap1b-BODIPY-GDP exchange fluorescence | O95398 | 360,000 compounds, 0.14% hits;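 also: plate controls were vehicle for no effect and positive control for full effect; nearly all actives have a fitted effect of over 50% in size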
# Target sequence (O95398 whole entry, looked up): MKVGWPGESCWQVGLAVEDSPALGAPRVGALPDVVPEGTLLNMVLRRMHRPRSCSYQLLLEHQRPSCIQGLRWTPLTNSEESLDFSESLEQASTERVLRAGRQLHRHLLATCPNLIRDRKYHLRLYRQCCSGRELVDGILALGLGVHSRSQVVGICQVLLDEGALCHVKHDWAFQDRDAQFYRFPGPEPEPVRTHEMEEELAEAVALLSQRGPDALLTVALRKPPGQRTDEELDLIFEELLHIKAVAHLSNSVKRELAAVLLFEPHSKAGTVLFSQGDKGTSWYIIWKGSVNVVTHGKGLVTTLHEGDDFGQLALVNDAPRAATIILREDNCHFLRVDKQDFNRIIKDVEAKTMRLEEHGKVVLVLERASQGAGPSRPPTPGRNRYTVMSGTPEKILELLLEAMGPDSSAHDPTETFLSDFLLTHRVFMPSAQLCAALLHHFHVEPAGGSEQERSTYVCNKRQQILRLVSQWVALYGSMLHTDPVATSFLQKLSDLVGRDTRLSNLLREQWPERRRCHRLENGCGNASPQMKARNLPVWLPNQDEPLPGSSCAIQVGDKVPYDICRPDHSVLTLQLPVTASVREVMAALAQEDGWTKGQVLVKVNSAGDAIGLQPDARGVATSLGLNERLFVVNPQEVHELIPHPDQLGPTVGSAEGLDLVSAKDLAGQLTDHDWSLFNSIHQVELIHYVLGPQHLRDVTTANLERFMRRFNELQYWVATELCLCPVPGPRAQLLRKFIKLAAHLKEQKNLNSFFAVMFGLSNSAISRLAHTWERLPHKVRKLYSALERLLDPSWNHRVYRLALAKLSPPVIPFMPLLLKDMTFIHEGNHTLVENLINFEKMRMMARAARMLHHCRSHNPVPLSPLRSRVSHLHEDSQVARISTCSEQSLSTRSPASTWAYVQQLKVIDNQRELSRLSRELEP
# EPAC2 antagonist: EPAC2 (human) antagonism. 360,000 compounds, 0.18% hits. EPAC2 GEF exchange of Rap1B-BODIPY-GDP, fluorescence. Potency, µM (titrated, usually from 114 µM), for inactives: top-dose activity, negative = inhibition, usual class: inhibitors. Q8WZA2; also: % is scaled to controls: 0 for no effect and ±100 for the full control effect; nearly all actives have a fitted effect of over 45% in size
# EPAC2 ag: agonists of human EPAC2 (RAPGEF4) | Q8WZA2 | EPAC2 activation, biochemical qHTS; response scale: 100% = 6.5 mM cAMP response | Potency, µM (highest dose often 154 µM), without a hit: at the highest dose activation, usual class: activators | 360,000 compounds, 0.079% hits; also: nearly all actives have a fitted effect of over 50% in size
#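 Fluorescence exchange assay: 100 nM EPAC2 with 250 nM RAP1B-BODIPY-GDP and 50 uM GDP; compounds tested as a concentration-titration series (qHTS). Loss of Rap1-bound BODIPY-GDP fluorescence read at 480/540 nm; data normalized to 6.5 mM cAMP.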
# EPAC1 agonist: activates human EPAC1 exchange factor; O95398; EPAC1 agonist qHTS, biochemical assay; response scale: 100% = response to 6.5 mM cAMP; Potency, µM (highest dose often 154 µM), for inactives: at the top dose activation, usual class: activators; 360,000 compounds, 0.073% hits; AID 720707; also: nearly all actives have a fitted effect of over 60% in size
#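 EPAC1 100 nM, Rap1B–BODIPY-GDP 250 nM, unlabeled GDP 50 uM; compound titration; 5 min RT; kinetic read ex480/em540 at 5-min intervals ×30 min; data normalized to 6.5 mM cAMP agonist control.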
# USP2a inh: blocks human ubiquitin-specific protease USP2a; O75604; USP2 core, Ub-CHOP2 coupled fluorogenic reporter, 485/531; Potency, µM (top dose mostly 38.3 µM), for the others: at the top dose activity change, negative = inhibition, hits mostly inhibitors; 330,000 compounds, 0.01% hits;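 also: plate controls were DMSO wells for no effect and full inhibition by NEM control for full effect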
#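 USP2 core (10nM final) preincubated 30min RT with compound in 20mM Tris-HCl pH 8.0, 2mM CaCl2, 2mM beta-mercaptoethanol, 0.05% CHAPS; 25nM Ub-CHOP2 plus 25nM reporter substrate added, fluorescence (Ex485/Em531) read after 60min.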
# USP1-UAF1 inh: USP1/UAF1 (human) deubiquitinase inhibition; O94782; recombinant USP1/UAF1, Ub-Rhodamine cleavage fluorescence; Potency, µM (doses to about 57.1 µM), without a hit: at the highest dose activity change, negative = inhibition, most hits filed as inhibitors; 390,000 compounds, 0.23% hits; AID 743255; also: % is scaled to controls: 0 for no effect and ±100 for the full control effect; nearly all actives have a fitted effect of over 60% in size
#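 1 nM enzyme complex + cpd, 15 min RT; start with Ub-Rho 150nM final; kinetic fluorescence ex 480/em 540, 6 reads q60 s. Buffer 50mM HEPES pH 7.8, 0.5mM EDTA, 0.1 mg/ml BSA, 1mM TCEP, 0.01% Tween-20.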
# An asterisk follows results filed as active; ? = inconclusive; . = no result given; ! = not active in a repeat; [ ] = dose if it differs, or a comment. Calls follow the shape of the dose curve; as a rule, active = well fitted curve in the direction sought with a large enough effect; inconclusive = small, poorly fitted or top-dose-only effect, or another doubt; inactive = no such curve, though single readings can be large; an effect the other way counts as inactive or inconclusive. Potency is read from the fitted curve at half-maximal effect.
SMILES,EPAC1 antagonist,EPAC2 antagonist,EPAC2 ag,EPAC1 agonist,USP2a inh,USP1-UAF1 inh
CN(C)c1ccc(/C=C2\C(=N)N3N=C(CC(=O)N4CCCCC4)SC3=NC2=O)cc1,-9%,10%,100µM*,8%,10%,-20%
O=c1[nH][nH]c(-c2ccccc2O)c1C(C[N+](=O)[O-])c1ccc(Br)cc1 (stereo not given),17%,11µM*,-9%,-13%,-1%,-12%
CCc1nc2cccnc2n1-c1ccc(CC(=O)Nc2ccccc2Cl)cc1,.,.,.,.,.,-3%
CC(C)(C)c1ccc(-c2nnc(-c3ccccc3NC(=O)c3cccc(C(F)(F)F)c3)o2)cc1,.,.,.,.,.,-23%
O=C(O)CCN1C(=O)/C(=C\c2cccc(Oc3ccccc3)c2)SC1=S,?,79µM*,8%,3%,0%,?
CC(=O)NC(c1ccco1)c1cc(Cl)c2cccnc2c1O (stereo not given),-12%,?,2%,5%,1%,.
Cc1nc(N2C(=O)C(=O)/C(=C(/O)c3ccccc3)C2c2ccco2)sc1C (stereo not given),9%,14%,4µM*,-3%,0%,-9%
COc1ccccc1/C=C1\NC(=S)N(CC2CCCO2)C1=O (stereo not given),-17%,-1%,11%,9%,-1%,7%
CSc1ccc(CCNC(=O)C(C)n2c(C)c3cnn(-c4ccccc4)c(=O)c3c2C)cc1 (stereo not given),.,.,.,.,.,-14%
Cc1ccc(S(=O)(=O)/N=C2/NC(=O)/C(=C/c3cc([N+](=O)[O-])ccc3O)S2)cc1,?,-25%,6%,3%,-2%,28µM*
CCOC(=O)N1CCN(Cc2nc3cc(NC(=O)c4ccc([N+](=O)[O-])cc4)ccc3n2C(C)C)CC1,.,.,.,.,.,7%
O=C(NCc1cccnc1)c1nn(-c2ccc(F)cc2)nc1CO,.,.,.,.,.,-16%
CC1=Nc2ccccc2/C1=C/c1sc(=S)n(-c2cccc(C(=O)O)c2)c1O,56µM*,?,4%,-14%,12%,28µM*
N#C/C(=C/c1cccn1-c1cccc(C(=O)O)c1)c1ccc(Cl)cc1,-12%,40µM*,-2%,-9%,-8%,-16%
Cc1cccc(C)c1Nc1c(-c2ccccc2Cl)nc2cnccn12,.,.,.,.,.,-5%
Cc1cccc(NC(=O)Cn2c(O)c(N=NC(=O)c3ccccc3O)c3ccccc32)c1,56µM*,2%,-3%,-28%,2%,-15%
O=c1oc2c3c4c(cc2c(C(F)(F)F)c1CCN1CCOCC1)CCCN4CCC3,100%,60%,112µM*,?,6%,6.3µM*
O=C1NC(=Nc2ccccc2Cl)S/C1=C\c1cc([N+](=O)[O-])ccc1O,79µM*,18µM*,-10%,-21%,1%,?
COc1ccc2c(c1)c(=O)c(C(=O)c1ccc(F)cc1)cn2CC(=O)Nc1ccc2c(c1)OCCO2,.,.,.,.,.,-32%
Cn1cc(-c2ccccc2C(N)=O)c(=O)c2cc(Cl)ccc21,-9%,17%,2%,-2%,3%,-16%
Cc1oc2c(cc(NS(=O)(=O)c3ccc(C(C)C)cc3)c3ccccc32)c1C(=O)O,-25%,-3%,?,-3%,0%,28µM*!
Cc1ccc(N=Cc2cc(Cc3ccccc3Cl)cc([N+](=O)[O-])c2O)c(O)c1,?,?,21%,23%,-21%,18µM*
CCOC(=O)N(C)c1c(CC)nc2c(OCc3ccc(C(F)(F)F)cc3)cccn12,?,35µM*,-4%,-14%,.,.
CCOC(=O)c1c(Nc2ccc(C)cc2)nnc(-c2ccccc2)c1-c1ccccc1,.,.,.,.,.,-28%
Oc1ccc2ccccc2c1-c1sc(Nc2ccccc2)n[n+]1-c1ccc(F)cc1,?,50µM*,-336%,-79%,-1%,265%
SMILES,EPAC1 antagonist,EPAC2 antagonist,EPAC2 ag,EPAC1 agonist,USP2a inh,USP1-UAF1 inh
CCn1cc(C(=O)NCCOC)c(=O)c2cc(S(=O)(=O)N3CCOCC3)ccc21,.,.,.,.,.,-18%
ON=C(c1ccccc1)c1ccc2c3c(cccc13)CC2,6%,14µM*,19%,4%,.,-28%
O=C(N/N=C/c1ccc(Sc2ccccn2)o1)c1cc2ccccc2cc1O,56µM*,1%,1%,1%,?,?
O=C(O)c1cccc(S(=O)(=O)Nc2ccc([N+](=O)[O-])cc2O)c1,-8%,0%,6%,-2%,2%,-2%
CCN(CC)c1ccc(-n2nc3cc(C)c(NC(=O)c4ccccc4F)cc3n2)cc1,.,.,.,.,.,-12%
CC1(C2CCC3C4CCC5CC6(CCC5(C)C4C(=O)CC32C)OCCO6)OCCO1 (stereo not given),?,56µM*,5%,8%,.,-2%
CC(C)=CCC1=C(OCC(=O)O)C(=O)c2ccccc2C1=O,?,?,23%,2%,0%,10µM*
Cc1ccc(C)c(S(=O)(=O)Nc2cc(SCC(=O)O)c(O)c3ccccc23)c1,?,-6%,4%,21%,-1%,?
COC(=O)c1sc(N2C(=O)C(=O)/C(=C(/O)c3ccccc3)C2c2ccco2)nc1C (stereo not given),-3%,2%,-4%,-4%,1%,-11%
CCCCN(CC)C(=O)CCn1c(=O)c2cccn2c2cccnc21,.,.,.,.,.,-15%
CC(C)Cc1nn2c(=O)cc(COC(=O)c3cccc(NC(=O)c4cccs4)c3)nc2s1,.,.,.,.,.,3%
CC(=O)c1ccc(NC(=O)Cn2c3ncccc3c(=O)n2-c2ccc(C)cc2)cc1,.,.,.,.,.,-10%
Cc1nc2ccn(Cc3ccccc3)c(=O)c2cc1C(=O)Nc1ccc(F)cc1Cl,.,.,.,.,.,-22%
CCOc1ccc(C2C(=O)N(C3CCCCCC3)CC(=O)N2Cc2ccccc2)cc1OC (stereo not given),.,.,.,.,.,-10%
CCc1cc[n+](C2=C([O-])c3ccccc3C(=O)/C2=N\S(=O)(=O)c2cccs2)cc1,?,-1%,-5%,-5%,1%,18µM*
Cc1cc(OC(=O)c2c(C)cc(OC(=O)c3c(C)cc(O)cc3O)cc2O)cc(O)c1C(=O)O,56µM*,-3%,2%,-6%,.,-11%
Cc1ccc(CSC2=NCCN2S(=O)(=O)c2ccc(F)cc2)cc1,?,50µM*,12%,8%,-15%,-16%
Nc1[nH]n(-c2ccccc2)c(=O)c1N=Nc1ccccc1[N+](=O)[O-],11%,-2%,4%,9%,4%,2%
